TDP-43 tox inh: rescues yeast from TDP-43 toxicity. yeast TDP-43 toxicity rescue, BacTiter-Glo growth, 24 h. Potency, µM (titrated, usually from 46.1 µM), usual class: activators. actives 0.45% (n = 45,000). AID 1347073; active means well fitted activation curve with a large enough effect; further: nearly all actives have a fitted effect of over 55% in size
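TDP-43-expressing yeast, pregrown in raffinose, seeded at OD600 0.02 in galactose medium with compound for 24 hr at 30 deg C. Growth read by BacTiter-Glo luminescence, so rescue of toxicity appears as activation.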
Of the large screens only hits and unclear results are named; the others gave an inactive call. The sample as a whole holds a higher share of hits than the screen did.

COc1cc2c(cc1OC)CN(C(=O)Nc1ccccc1Cl)CC2	TDP-43 tox inh 12.6µM
NC(=O)c1cccc(-c2coc3c(C(=O)NC4CCCCC4)cccc23)c1	none
CCOc1ccc(NC(=S)Nc2ccccc2C2CC2)cc1	none
CC1CCCN(CC(=O)NNC(=O)COc2ccc(Br)cc2)C1 (stereo not drawn)	none
O=C(CSc1n[nH]c(-c2cccnc2)n1)Nc1ccc(Br)cc1	none
O=C(COc1c(F)c(F)c(C(F)(F)F)c(F)c1F)Nc1ccc(N2CCOCC2)c(Cl)c1	TDP-43 tox inh 13µM
O=C(Nc1ccc(Oc2cccnc2)cc1)c1ccccc1Cl	none
O=C(C1CC(=O)N(c2ccc(F)cc2)C1)N1CCCCC1 (stereo not drawn)	none
Cc1c(CC(=O)NCCC(=O)O)c(=O)oc2cc3occ(-c4ccccc4)c3cc12	none
CCN(CC)S(=O)(=O)c1ccc(NC(=O)CSc2ncnc3ccccc23)cc1	TDP-43 tox inh 22.4µM
CCc1ccccc1NC(=O)C1CCN(c2cnccn2)CC1	none
NC(=O)c1cc(C(=O)c2cccc(Cl)c2Cl)c[nH]1	none
CC1(C(=O)NS(=O)(=O)c2ccccc2)CCN1C(=O)c1cccc2ccccc12 (stereo not drawn)	none
C=CCNC(=O)Nc1ccc2nc(C)sc2c1	none
NS(=O)(=O)c1ccc(CCNC(=O)CSc2ncnc3ccccc23)cc1	none
Cc1cc(C)n(CC(=O)N2c3ccccc3Sc3ccc(C(F)(F)F)cc32)n1	none
CCOC(=O)c1c(N)sc(N)c1C(=O)OCC	none
O=C(NNC1=NCCC1)c1cccc(S(=O)(=O)N2CCCC2)c1	none
COc1ccc(-n2nc(C(=O)NCC(=O)N3CCN(Cc4ccccc4)CC3)c3ccccc3c2=O)cc1OC	none
COC(=O)c1c(NC(=O)CSc2ncnc3ccccc23)sc(C)c1C	none
CN1CCN(/C=C2\SC(=S)NC2=O)CC1	none
COc1ccc(-n2nc(C(=O)NCC(=O)N3CCC(C)CC3)c3ccccc3c2=O)cc1Cl	TDP-43 tox inh 18µM
C[n+]1cccc2c(Br)ccc([O-])c21	none
COc1ccc(NC(=O)c2cc(C3CCCCN3C(=O)C3CCCCC3)on2)c(C)c1 (stereo not drawn)	none
O=C(COC(=O)c1ccccc1Br)NC1CCCC1	none
C=CCc1cccc2cc(C(=O)NC3CCCCC3)c(=O)oc12	none
Cc1ccc(N(Cc2cc(=O)[nH]c3ccccc23)C(=O)C(C)C)c(C)c1	none
O=C(NCc1ccccn1)C1CCN(Cc2cccc(OCc3ccccc3)c2)CC1	none
CC1CCCN(C(=O)COc2ccc(-c3ccccc3)cc2)C1 (stereo not drawn)	TDP-43 tox inh 11µM
CCC(=O)NC(=S)Nc1ccc(OC)cc1OC	none
COc1ccc(CNC(=O)Nc2cccc(C(F)(F)F)c2)cc1OC	none
COc1ccc(NCc2ccc([N+](=O)[O-])s2)c(OC)c1	TDP-43 tox inh 12.6µM
CCN(CC)C(=O)c1nn(-c2ccccc2)c2c1C1CCC2(C)C1(C)C (stereo not drawn)	none
CCCc1cc(NCc2ccccn2)n2nc(C)c(-c3ccccc3)c2n1	none
[O-][n+]1cccc2c(Br)cc(Br)c(O)c21	TDP-43 tox inh 7.9µM
Nn1c(SCc2cccc(Oc3ccccc3)c2)nnc1C(F)(F)F	TDP-43 tox inh 13µM
COc1cccc(N2CCN(C(=O)Nc3ccccc3Cl)CC2)c1	none
COc1cccc(N=Nc2ccc(O)c3ncccc23)c1	none
Cc1ccc(S(=O)(=O)N2CCCCC2)cc1NC(=O)COC(=O)c1cc[n+]([O-])cc1	none
Nn1c(=O)c2ccccc2n2c(SCc3ccccc3)nnc12	none
Cc1ccc(NC(=O)Nc2ccc(F)c(Cl)c2)cc1	none
CCn1c2ccccc2c2nnc(SCC(=O)NC3CCS(=O)(=O)C3)nc21 (stereo not drawn)	none
CC(C1CC2CCC1C2)N1CC(O)=C(c2nc3ccccc3[nH]2)C1=N (stereo not drawn)	none
O=C(CCC1CCCCC1)Nc1cccc(C(=O)Nc2ccc(C(=O)O)cc2)c1	none
CN(C)C(=O)c1cn(-c2ccccc2)nc1-c1cccc([N+](=O)[O-])c1	none
O=C(COc1ccccc1)NNC(=O)c1cc2ccccc2oc1=O	none
Cc1cccc(OCCC(=O)Nc2ccc(F)c(Cl)c2)c1	TDP-43 tox inh 13µM
OC1CCCN(CC(O)COc2ccc(-c3ccccc3)cc2)C1 (stereo not drawn)	none
Cc1ccc(Cn2c3ccccc3c3cnn(CC(=O)N4CCCCCC4)c(=O)c32)cc1	none
Cc1ccc(NC(=S)N2CCCC(CO)C2)c(C)c1 (stereo not drawn)	none
CC(C)CC(=O)NC(=S)NNC(=O)c1ccc([N+](=O)[O-])cc1	TDP-43 tox inh 11.2µM
O=C(NCc1ccc(F)c(F)c1)c1cccc2c(-c3cccnc3)coc12	TDP-43 tox inh 10µM
COc1ccc(-c2onc(C)c2-c2cnn(-c3ccccc3)c2)c(O)c1C	none
COc1ccc(-n2c(SCC(=O)N(C)C3CCS(=O)(=O)C3)nc3ccc(O)cc3c2=O)cc1OC (stereo not drawn)	none
O=C(CSc1n[nH]c(-c2cccs2)n1)N1CCOCC1	none
CCN(CC)S(=O)(=O)c1ccc(-c2nnc(SCC(=O)N3c4ccccc4CC3C)n2CC)cc1 (stereo not drawn)	none
Cn1nccc1C(=O)OCC(=O)Nc1ccccc1	none
Cc1cc(C(F)(F)F)nc(-n2cc(-c3cccc(N)c3)nn2)n1	none
Cc1c(CCO)c(=O)oc2n[nH]c(-c3ccccc3)c12	none
CC(CN1CCOCC1)OC(=O)CCc1ccccc1 (stereo not drawn)	none
COC(=O)c1ccc(Cl)c(NC(=O)c2cccc([N+](=O)[O-])c2C)c1	none
CCCN(CC(=O)Nc1ccc(F)c(F)c1F)C(=O)c1ccc2c(c1)NC(=O)CS2	none
COc1ccc(CC(=O)OCC(=O)N2CCCC(C)C2)cc1 (stereo not drawn)	none
COCc1cc(C)n(CC(=O)Nc2ccc(N3CCOCC3)c(Cl)c2)c(=O)c1C#N	none
COc1ccc2nc(N3CCCCC3)c(/C=C3\SC(=S)NC3=O)cc2c1	none
CCc1sc(C(=O)Nc2ccc3nc(C)sc3c2)cc1C	TDP-43 tox inh 11.2µM
CC(C)OC(=O)c1ccc(S(N)(=O)=O)o1	none
CC1CCN(CC(C)OC(=O)c2ccco2)CC1 (stereo not drawn)	none
O=C(C1CCCN(S(=O)(=O)c2cc(Cl)ccc2Cl)C1)N1CCCC1 (stereo not drawn)	TDP-43 tox inh 14.1µM
CC(C)N(C(=O)Cn1cc(S(=O)(=O)Cc2ccc(Cl)cc2)c2ccccc21)C(C)C	none
CC(CN1CCOCC1)OC(=O)c1ccc(Br)cc1 (stereo not drawn)	TDP-43 tox inh 15.8µM
N/C(=N\OC(=O)CC1CCCCC1)c1ccc([N+](=O)[O-])cc1	TDP-43 tox inh 18µM
CC(=O)c1ccc(NC(=O)CSc2nnc(-c3ccco3)o2)cc1	none
COCCn1cnc2c1c(=O)n(CC#N)c(=O)n2Cc1ccccc1	none
O=C(NCC1CC1)c1cccc2c(-c3ccc(F)c(F)c3)coc12	TDP-43 tox inh 22µM
CN(C)C(=O)c1ccc2c(c1[N+](=O)[O-])C(=O)c1ccccc1C2=O	TDP-43 tox inh 10µM
CCCCOc1cccc(C(=O)NC(=S)Nc2cccc(NC(=O)c3ccccc3Cl)c2)c1	none
COc1ccc(N(CC(=O)NN=C2CCN(C)CC2)S(=O)(=O)c2ccccc2)c(OC)c1	none
Cc1ccc(OCCC(=O)Nc2ccc(F)c(F)c2)cc1	none
O=C(Cc1ccccc1F)NCC(=O)Nc1ccccc1Br	none
Cc1ccc(OCC(=O)O/N=C(\N)c2cccc([N+](=O)[O-])c2)cc1C	none
O=C(O)c1cccc2c1C(=O)N(c1ccccc1)C2	none
Cn1c(CNC(=O)c2ccco2)nnc1SCC(=O)c1ccc(F)cc1	none
O=C(NCC1CCCCC1)c1cccc([N+](=O)[O-])c1	none
O=C(COC(=O)CSc1ccc2ccccc2c1Br)NC1CC1	TDP-43 tox inh 22µM
COc1cc(NC(=O)c2ccc(-c3c(C)noc3C)c3ccoc23)cc(OC)c1OC	none
Cc1cc(=O)[nH]c(N/N=C/c2ccc(F)cc2)n1	none
